Source: PubChem BioAssay (NCI)
Values joined by “and” are separate entries in the source; they are usually repeats but may differ in a detail not shown here. Identical values can stand only once. This is part of a sample that, as a whole, favours compounds with a hit. Of some 83,000 tested, about 20% had one in any assay.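 Percent growth is the endpoint: 0 to 100 indicates growth inhibition (40 means 60% inhibition), 0 means no net growth, and negative values indicate cell death.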 Unmarked numbers belong to inactive results. Active and inactive are the calls of the source. Rule for the calls: active = growth percent below 10; inactive = the rest.

Tested on: MDA-MB-468 breast
Assay: NCI-60 one-dose screen, 48 h (100 = growth as untreated, 0 = no growth, -100 = all killed)
Conditions: 10 µM unless noted

| Structure (SMILES) | growth |
| --- | --- |
| CCn1cc(-c2ccnc3[nH]c(-c4cccc(CN(C)C)c4)cc23)c(-c2ccc(NC(=O)N(C)C)cc2)n1 | 56.5% |
| COc1cc(NC(=O)C2=C(C)NC(C)=C(C(=O)Nc3cc(OC)c(Cl)cc3OC)C2c2cccc([N+](=O)[O-])c2)c(OC)cc1Cl | -11.7% (active) |
| CCc1ccc(-c2cn3ccnc3c(-c3ccc4ncn(Cc5ccccc5)c4c3)n2)cc1 | 82.8% |
| CCCCC(=O)OC1CCCCC1C (stereo not drawn) | 86.6% |
| COC(=O)c1ccc2cc(OC)c(OC)cc2c1 | 98.6% |
| O=C(O)Cc1ccccn1 | 101% |
| CCN(CC)CCN1CC(=O)Nc2cc(Cl)ccc21 | 98.7% |
| COc1cc2ncnc(Nc3ccc(S(=O)(=O)Nc4nccs4)cc3)c2cc1OCCCN1CCCC1 | 99.2% |
| CCc1ccc(NC(=O)N[C@@H](Cc2cc(F)cc(F)c2)C(=O)N[C@@H]2C(=O)N3CCC[C@H]3C(=O)N3CCO[C@H](C)[C@H]3C(=O)N[C@@H](CO)C(=O)N3C[C@H](C)C[C@H]3C(=O)O[C@H]2C)c(F)c1 | -7.66% (active) |
| CN1C(=O)N(C)C2C1NN=c1s/c(=C\c3ccc([N+](=O)[O-])cc3)c(=O)n12 (stereo not drawn) | 53.4% |
| CC1SC(=S)N(c2ccc(Cl)cc2)C1=O (stereo not drawn) | 84.9% and 90.4% |
| O=C(Nc1ccccc1)Oc1cccc2cccnc12 | 96.9% |
| COc1cc(-c2nn(C(C)(C)C)cc2-c2ccnc(NCCCNS(=O)(=O)c3ccc(F)cc3)n2)ccc1Cl | 72.9% |
